The values that follow come from PubChem BioAssay (Tox21).

Records with an inconclusive call do not appear. Values without a mark were called inactive. The call rests on the fitted dose curve; in most records, active means well fitted curve in the direction sought with a large enough effect in the repeat runs; inconclusive means weak or mixed curves; inactive means no such curve, though single readings can be large; an effect the other way counts as inactive or inconclusive.
On the % scale 0 is the no-effect control and ±100 the full control effect.

A short description of one test: qHTS assay to identify small molecule agonists of the sonic hedgehog signaling (Shh) pathway - cell viability counter screen (AID 1259366). Further: nearly all actives have a fitted effect of over 50% in size. As to conditions: NIH/3T3 Gli1-Luc viability, CellTiter-Fluor, 24 h; series mostly up to 92.4 µM; viability change, negative = cytotoxic: at the top concentration. Summed up: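 Fluorescence from CellTiter-Fluor reports live cells in this counter screen. NIH/3T3-derived Gli1-Luc reporter cells receive test compounds for 24hr at 37C; reagent goes in at 23hr.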
For orientation: qHTS replaces the single test concentration by a dilution series.
Consider `CN(C)c1cc(NC(=O)CNC(C)(C)C)c(O)c2c1C[C@H]1C[C@H]3[C@H](N(C)C)C(=O)C(C(N)=O)=C(O)[C@@]3(O)C(=O)C1=C2O`, for which the “viability change, negative = cytotoxic” value was -17.8% [at 42.5 µM].

As for `O=C[C@@H](O)[C@H](O)[C@H](O)CO`, the “viability change, negative = cytotoxic” value was 0.844%.

For `CCCCS`, the “viability change, negative = cytotoxic” value is -3.35%.

With `C=COCCCCO`, the “viability change, negative = cytotoxic” value was 3.59%.

Turning to `CN1C(CCl)Nc2cc(Cl)c(S(N)(=O)=O)cc2S1(=O)=O` (stereo unspecified), the “viability change, negative = cytotoxic” value is -4.94% [at 42.5 µM].

Consider `CCCCN1C(=O)c2ccccc2C1=O`, for which the “viability change, negative = cytotoxic” value was -3.12%.

Take `Cc1cc(=O)oc2cc(O[C@@H]3SC[C@@H](O)[C@H](O)[C@H]3O)ccc12`: the “viability change, negative = cytotoxic” value is 5.78% [at 42.5 µM].

`C/C=C(\C)C=O`: the “viability change, negative = cytotoxic” value was 3.07%.

Regarding `COc1cnc(NS(=O)(=O)c2ccc(N)cc2)nc1`, the “viability change, negative = cytotoxic” value was 1.47% [at 42.5 µM].

As for `COC(=O)/C=C(\C)CCC=C(C)C`, the “viability change, negative = cytotoxic” value is 0.0434%.

Regarding `Cc1cc(O)c(Cl)cc1C`, the “viability change, negative = cytotoxic” value is -1.57%.

For the compound `NNC(=O)OCc1ccccc1`, the “viability change, negative = cytotoxic” value is 0.63%.

`CC(=O)c1c(C)cc(C(C)(C)C)cc1C`: the “viability change, negative = cytotoxic” value is -4.87%.

For `COc1ccc2cc(CCC(C)=O)ccc2c1`, the “viability change, negative = cytotoxic” value is 6.36% [at 42.5 µM].

As for `CN(C)CCc1c[nH]c2ccc(CS(=O)(=O)N3CCCC3)cc12`, the “viability change, negative = cytotoxic” value is -2.51% [at 42.5 µM].

With `CCOC(=O)CN1CCCC1=O`, the “viability change, negative = cytotoxic” value was 1.02% [at 42.5 µM].

In the case of `CCCCCCCCCCCCCCCCN(C)C`, the viability change, negative = cytotoxic is 4.7% [at 8.39 µM].

In the case of `C[C@@H]1NC(=O)[C@@H](N)CNC(=O)[C@H](C2CCNC(N)=N2)NC(=O)/C(=C/NC(N)=O)NC(=O)[C@H](CNC(=O)C[C@@H](N)CCCN)NC1=O` (stereo partly specified), the viability change, negative = cytotoxic was -4% [at 0.349 µM].

`CCCCC(O)/C=C(C)/C=C/C=C/C(=O)N1CCCC1=O` (stereo unspecified): the “viability change, negative = cytotoxic” value was -5.47% [at 42.5 µM].

Take `CCc1ncc(C)[nH]1`: the “viability change, negative = cytotoxic” value is 6.16%.

Turning to `CCCCCCCCCCCC(C)=O`, the “viability change, negative = cytotoxic” value is 6.66%.

Regarding `CC[C@@]1(c2ccccc2)NC(=O)N(C)C1=O`, the “viability change, negative = cytotoxic” value is 3.96% [at 42.5 µM].

For the compound `CCCC(=O)OC`, the “viability change, negative = cytotoxic” value is -8.31%.

Regarding `CC(C)(C)OC=O`, the “viability change, negative = cytotoxic” value was 1.24%.

For `Cc1cc(C)c(N)c(Cl)c1`, the “viability change, negative = cytotoxic” value was -1.91%.

`C=CCON/C(CCC)=C1\C(=O)CC(C)(C)C(C(=O)OC)=C1O`: the “viability change, negative = cytotoxic” value is -4.82%.

For `CN1CCN(C(=O)C2CCCCC2)CC1`, the “viability change, negative = cytotoxic” value was -1.81% [at 42.5 µM].

For `O=C1c2ccccc2C(=O)N1CO`, the “viability change, negative = cytotoxic” value is -0.207%.

Regarding `C=CC(C)(CCC=C(C)C)OC(=O)C(C)C` (stereo unspecified), the “viability change, negative = cytotoxic” value is 5.8%.

For `CCOC(=O)CC(C(C)=O)C(C)=O`, the “viability change, negative = cytotoxic” value is -1.87%.

Consider `COC(=O)c1cc(Cl)c(NC(C)=O)cc1OC`, for which the “viability change, negative = cytotoxic” value is 0.492% [at 42.5 µM].

Turning to `Cc1nnc(C(=O)NC(C)(C)c2nc(C(=O)NCc3ccc(F)cc3)c(O)c(=O)n2C)o1`, the “viability change, negative = cytotoxic” value was -0.755% [at 42.5 µM].

In the case of `Cc1ccc2cccnc2c1`, the “viability change, negative = cytotoxic” value is -1.44%.

As for `CCCCN(CCCC)CCCCCCN(CCCC)CCCC`, the “viability change, negative = cytotoxic” value is -0.0204%.

As for `CC1(C)S[C@@H]2[C@H](NC(=O)Cc3ccccc3)C(=O)N2[C@H]1C(=O)O` (tested in a mixture with another compound), the “viability change, negative = cytotoxic” value was 0.731% [at 42.5 µM].

Regarding `CCN1CCN(C(=O)N[C@@H](C(=O)N[C@@H]2C(=O)N3C(C(=O)O)=C(CSc4nnnn4C)CS[C@H]23)c2ccc(O)cc2)C(=O)C1=O`, the “viability change, negative = cytotoxic” value is -6.49% [at 42.5 µM].

As for `COc1cc(OC)cc(OC)c1`, the “viability change, negative = cytotoxic” value was 4.97% [at 42.5 µM].

Consider `Cc1ccc(N)nc1`, for which the “viability change, negative = cytotoxic” value was -0.143%.

The next test can be described thus: qHTS assay to identify small molecule antagonists of the sonic hedgehog signaling (Shh) pathway - cell viability counter screen (AID 1259367). Further: nearly all actives have a fitted effect of over 55% in size. As to conditions: NIH/3T3 Gli1-Luc viability, CellTiter-Fluor, 24 h; series mostly up to 92.4 µM; viability change, negative = cytotoxic: at the top concentration. Summed up: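 Cells: 3T3 Gli1-Luc, 2,000/well, 4 hr pre-incubation. Compounds in DMSO, then conditioned medium. Incubation 24 hr, 37C, 5% CO2. CellTiter-Fluor at 23 hr, 1 hr, fluorescence.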
With `CN(C)c1cc(NC(=O)CNC(C)(C)C)c(O)c2c1C[C@H]1C[C@H]3[C@H](N(C)C)C(=O)C(C(N)=O)=C(O)[C@@]3(O)C(=O)C1=C2O`, the “viability change, negative = cytotoxic” value is 4.4% [at 42.5 µM].

In the case of `O=C[C@@H](O)[C@H](O)[C@H](O)CO`, the “viability change, negative = cytotoxic” value is 0.297%.

Regarding `CCCCS`, the “viability change, negative = cytotoxic” value is 8.02%.

With `C=COCCCCO`, the “viability change, negative = cytotoxic” value is -2.23%.

Take `CN1C(CCl)Nc2cc(Cl)c(S(N)(=O)=O)cc2S1(=O)=O` (stereo unspecified): the “viability change, negative = cytotoxic” value was 0.489% [at 42.5 µM].

In the case of `CCCCN1C(=O)c2ccccc2C1=O`, the “viability change, negative = cytotoxic” value was 0.623%.

For `Cc1cc(=O)oc2cc(O[C@@H]3SC[C@@H](O)[C@H](O)[C@H]3O)ccc12`, the “viability change, negative = cytotoxic” value is 5.46% [at 42.5 µM].

In the case of `C/C=C(\C)C=O`, the “viability change, negative = cytotoxic” value was -5.15%.

`COc1cnc(NS(=O)(=O)c2ccc(N)cc2)nc1`: the “viability change, negative = cytotoxic” value was 0.274% [at 42.5 µM].

On to `COC(=O)/C=C(\C)CCC=C(C)C`, for which the “viability change, negative = cytotoxic” value was 0.81%.

Consider `Cc1cc(O)c(Cl)cc1C`, for which the “viability change, negative = cytotoxic” value is -0.991%.

As to `NNC(=O)OCc1ccccc1`, the “viability change, negative = cytotoxic” value is -0.176%.

Regarding `CC(=O)c1c(C)cc(C(C)(C)C)cc1C`, the “viability change, negative = cytotoxic” value is -1.03%.

As to `COc1ccc2cc(CCC(C)=O)ccc2c1`, the “viability change, negative = cytotoxic” value was 2.75% [at 42.5 µM].

As for `CN(C)CCc1c[nH]c2ccc(CS(=O)(=O)N3CCCC3)cc12`, the “viability change, negative = cytotoxic” value is 0.344% [at 42.5 µM].

In the case of `CCOC(=O)CN1CCCC1=O`, the “viability change, negative = cytotoxic” value is 1.82% [at 42.5 µM].

Consider `CCCCCCCCCCCCCCCCN(C)C`, for which the viability change, negative = cytotoxic is 2.16% [at 8.39 µM].

Turning to `C[C@@H]1NC(=O)[C@@H](N)CNC(=O)[C@H](C2CCNC(N)=N2)NC(=O)/C(=C/NC(N)=O)NC(=O)[C@H](CNC(=O)C[C@@H](N)CCCN)NC1=O` (stereo partly specified), the viability change, negative = cytotoxic is 1.74% [at 0.349 µM].

`CCCCC(O)/C=C(C)/C=C/C=C/C(=O)N1CCCC1=O` (stereo unspecified): the “viability change, negative = cytotoxic” value is -1% [at 42.5 µM].

`CCc1ncc(C)[nH]1`: the “viability change, negative = cytotoxic” value is 0.954%.

Take `CCCCCCCCCCCC(C)=O`: the “viability change, negative = cytotoxic” value was 1.99%.

For the compound `CC[C@@]1(c2ccccc2)NC(=O)N(C)C1=O`, the “viability change, negative = cytotoxic” value is -1.97% [at 42.5 µM].

Turning to `CCCC(=O)OC`, the “viability change, negative = cytotoxic” value is -0.166%.

With `CC(C)(C)OC=O`, the “viability change, negative = cytotoxic” value is -16.1%.

Turning to `Cc1cc(C)c(N)c(Cl)c1`, the “viability change, negative = cytotoxic” value is -0.154%.

For the compound `C=CCON/C(CCC)=C1\C(=O)CC(C)(C)C(C(=O)OC)=C1O`, the “viability change, negative = cytotoxic” value is -8.75%.

Take `CN1CCN(C(=O)C2CCCCC2)CC1`: the “viability change, negative = cytotoxic” value was -1.65% [at 42.5 µM].

With `O=C1c2ccccc2C(=O)N1CO`, the “viability change, negative = cytotoxic” value was 4.29%.

For `C=CC(C)(CCC=C(C)C)OC(=O)C(C)C` (stereo unspecified), the “viability change, negative = cytotoxic” value was 7%.

With `CCOC(=O)CC(C(C)=O)C(C)=O`, the “viability change, negative = cytotoxic” value is -1.53%.

Take `COC(=O)c1cc(Cl)c(NC(C)=O)cc1OC`: the “viability change, negative = cytotoxic” value is 1.77% [at 42.5 µM].

Take `Cc1nnc(C(=O)NC(C)(C)c2nc(C(=O)NCc3ccc(F)cc3)c(O)c(=O)n2C)o1`: the “viability change, negative = cytotoxic” value was 1.86% [at 42.5 µM].

Take `Cc1ccc2cccnc2c1`: the “viability change, negative = cytotoxic” value is 9.68%.

Turning to `CCCCN(CCCC)CCCCCCN(CCCC)CCCC`, the “viability change, negative = cytotoxic” value was 0.628%.

Consider `CC1(C)S[C@@H]2[C@H](NC(=O)Cc3ccccc3)C(=O)N2[C@H]1C(=O)O` (tested in a mixture with another compound), for which the “viability change, negative = cytotoxic” value was -0.0539% [at 42.5 µM].

Consider `CCN1CCN(C(=O)N[C@@H](C(=O)N[C@@H]2C(=O)N3C(C(=O)O)=C(CSc4nnnn4C)CS[C@H]23)c2ccc(O)cc2)C(=O)C1=O`, for which the “viability change, negative = cytotoxic” value was 5.28% [at 42.5 µM].

For `COc1cc(OC)cc(OC)c1`, the “viability change, negative = cytotoxic” value was 3.78% [at 42.5 µM].

Consider `Cc1ccc(N)nc1`, for which the “viability change, negative = cytotoxic” value is 1.17%.
